Here are results for 20 compounds from PubChem BioAssay (Tox21).

Records with an inconclusive call do not appear. Values without a mark were called inactive. Active and inactive are the calls of the source. Calls follow the shape of the dose curve; as a rule, active = well fitted curve in the direction sought with a large enough effect in the repeat runs; inconclusive = weak or mixed curves; inactive = no such curve, though single readings can be large; an effect the other way counts as inactive or inconclusive.

Assay [1] in a line: qHTS RealTime-Glo MT Cell Viability Assay in HepG2 cells - 40 hour (AID 1224870). Also: nearly all actives have a fitted effect of over 50% in size. An outline of the steps: (§1)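 HepG2 cells (600/well) mixed with RealTime-Glo MT reagent, settled 5 h at 37 C/5% CO2 before compound addition. Nonlytic NanoLuc luminescence from viable-cell prosubstrate reduction read repeatedly during 40 h treatment at 37 C.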
The nature of assay [2]: A CellTox Green Cytotoxicity Assay to monitor cytotoxicity in HEK293 cells - 40 hour (AID 1224871). Also: nearly all actives have a fitted effect of over 45% in size. Also: potency is read from the fitted curve at half-maximal effect. An outline of the steps:
(§2)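 Real-time, in one plate: 600 HEK293 cells/well with dead-cell DNA dye, pinned compound after 5 h, 37 C incubation over 40 h; viable cells give no appreciable fluorescence.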

The nature of assay [3]: qHTS RealTime-Glo MT Cell Viability Assay in HepG2 cells - 8 hour (AID 1224873). Also: nearly all actives have a fitted effect of over 55% in size. In outline: as §1
(Quantitative high-throughput screening tests each substance at several concentrations.)

Assay [4] in a line: qHTS RealTime-Glo MT Cell Viability Assay in HEK293 cells - 40 hour (AID 1224874). Also: nearly all actives have a fitted effect of over 50% in size. Also: potency is read from the fitted curve at half-maximal effect. The conditions noted are these: RealTime-Glo luminescence; max response: hits give low values. In outline:
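Kinetic, non-lysing viability readout. Seed HEK293 (600/well) with reagent, incubate 5 h at 37 C/5% CO2, pin 23 nL compound in DMSO, incubate at 37 C, read luminescence at 0, 8, 16, 24, 32, 40 h.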

Assay [5] in a line: A CellTox Green Cytotoxicity Assay to monitor cytotoxicity in HepG2 cells - 16 hour (AID 1224876). Also: nearly all actives have a fitted effect of over 45% in size. Also: potency is read from the fitted curve at half-maximal effect. An outline of the steps: (§3)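 Cytotoxicity was tracked as dead-cell DNA fluorescence in HepG2 cells treated with test compounds at 37 C; each time-point value comes from one kinetic series spanning 0, 8, 16, 24, 32 and 40 h.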
Assay [6] in a line: qHTS RealTime-Glo MT Cell Viability Assay in HepG2 cells - 32 hour (AID 1224877). Also: nearly all actives have a fitted effect of over 55% in size. In outline: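 Compound treatment began 5 h after plating HepG2 cells (600/well) with NanoLuc luciferase and prosubstrate. Plates stayed at 37 C for 40 h; luminescence was captured at six time points, 0 h through 40 h.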
Assay [7] is described as follows: A CellTox Green Cytotoxicity Assay to monitor cytotoxicity in HepG2 cells - 24 hour (AID 1224878). Also: nearly all actives have a fitted effect of over 45% in size. Also: potency is read from the fitted curve at half-maximal effect. An outline of the steps: as §3
The nature of assay [8]: A CellTox Green Cytotoxicity Assay to monitor cytotoxicity in HepG2 cells - 40 hour (AID 1224879). Also: nearly all actives have a fitted effect of over 40% in size. Also: potency is read from the fitted curve at half-maximal effect. An outline of the steps: as §3
Assay [9] is described as follows: A CellTox Green Cytotoxicity Assay to monitor cytotoxicity in HEK293 cells - 24 hour (AID 1224875). Also: series mostly up to about 77 µM; nearly all actives have a fitted effect of over 45% in size. An outline of the steps:
as §2

A short description of assay [10]: qHTS RealTime-Glo MT Cell Viability Assay in HEK293 cells - 16 hour (AID 1224872). Also: nearly all actives have a fitted effect of over 50% in size. Also: potency is read from the fitted curve at half-maximal effect. In outline: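 Quantitative high-throughput screen of the Tox21 10K library in HEK293: cells and RealTime-Glo reagents plated together, compound added at 5 h, luminescence monitored through 40 h at 37 C.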
% is scaled to controls: 0 for no effect and ±100 for the full control effect.

On to `NC(=O)c1ccccc1C(N)=O`, for which the Potency entry in assay [1] and in [6] was “inactive” each time. For the same compound, the Potency is 49.2 µM (active) in assay [2]; 31 µM (active) in assay [4]; 55.2 µM (active) in [5]; 55.2 µM (active) in assay [7]; 49.2 µM (active) in [8]. The compound was called inactive in assay [3].
Take `CCCN(C1CCN(C(=O)C2CCNCC2)CC1)[C@@H]1CCc2ccc(OC)cc2C1`: the Potency result in [1] and in [6] was “inactive” in each case. In addition, the call in [3] was inactive.
With `O=C(OCCCCCOC(=O)c1ccccc1)c1ccccc1`, the Potency entry in assay [1], in assay [2], in assay [9], in [5], in [7] and in [8] was “inactive” each time. Further, the compound was classed as inactive in assay [3].
As for `COC(=O)C(C)(C)C`, the Potency entry in assay [1], in assay [2], in [9], in assay [5], in [7] and in assay [8] was “inactive” in each case. Besides, in [3], the compound was classed as inactive. Further, in assay [4], the max response is -22.6%.
For `COc1ccc(/C=C/c2cc(OC)cc(=O)o2)cc1`, the Potency entry in [1], in assay [2], in assay [9], in assay [5], in assay [6] and in [7] was “inactive” each time. Moreover, the Potency entry in assay [8] was “inactive”. Also, the call in assay [3] was inactive.
On to `COc1ccc(C(=O)Nc2ccccc2)cc1[N+](=O)[O-]`, for which the Potency entry in assay [1], in assay [5], in [6], in assay [7] and in assay [8] was “inactive” in each case. Further, the Potency in assay [10] and in assay [4] was 24.7 µM (active) throughout. Moreover, the compound was classed as inactive in assay [3].
With `O=C(O)COCC(=O)O`, the Potency result in assay [1], in [10], in assay [9], in assay [5], in [6] and in assay [7] was “inactive” each time. In addition, the Potency entry in assay [8] is “inactive”. For the same compound, the result in assay [3] was inactive. For the same compound, in assay [4], the max response was -0.496%.
Turning to `Nc1ccc(-c2ccc(F)cc2)cc1`, the Potency result in assay [1], in assay [2], in [5], in [6], in assay [7] and in assay [8] was “inactive” each time. Besides, in assay [3], the result was inactive. In [4], the max response is -22.4%.
`Cc1ccc(NC(=O)c2ccc(CN3CCN(C)CC3)cc2)cc1Nc1nccc(-c2cccnc2)n1`: the Potency result in [1], in assay [2], in assay [9], in [5], in [6] and in assay [7] was “inactive” in each case. For the same compound, the compound was called inactive in [3]. In [4], the Potency was 21.3 µM (active).
As for `CC(=O)c1ccc(Cl)c(Cl)c1Cl`, the Potency entry in assay [1], in assay [10], in [5], in assay [6], in [7] and in assay [8] was “inactive” in each case. For the same compound, in [3], the compound was called inactive.
Take `SCCOCCOCCS`: the Potency result in assay [1], in [2], in [9], in [5], in [6] and in assay [7] was “inactive” each time. Moreover, the Potency entry in [8] is “inactive”. Further, the result in assay [3] was inactive. Further, the max response in assay [4] was -3.19%.
In the case of `Oc1ccc(CCNCCCCCCNCCc2ccccc2)cc1O`, the Potency entry in assay [2], in assay [9], in [5] and in assay [7] was “inactive” in each case. For the same compound, the Potency in assay [10] was 23.9 µM (active). The result in [3] was inactive.
Regarding `Oc1ccc(Oc2ccccc2)cc1`, the Potency result in [1] and in [9] was “inactive” each time. The Potency in assay [10] was 14.7 µM (active); in assay [4], 14.7 µM (active); in assay [7] it was 36.9 µM (active); in [8] it was 36.9 µM (active). Further, the compound was classed as inactive in assay [3].
For `CCN(CCCCOC(=O)c1ccc(OC)c(OC)c1)C(C)Cc1ccc(OC)cc1` (centres undefined), the Potency result in [1], in [2], in [9], in assay [5] and in [6] was “inactive” each time. For the same compound, the compound was classed as inactive in assay [3].
As to `O=c1c2ccccc2oc2ccccc12`, the Potency entry in [1], in assay [9], in assay [5], in assay [6], in assay [7] and in assay [8] was “inactive” each time. The call in assay [3] was inactive.
Consider `CC(C)CC(C)(C)C`, for which the Potency entry in assay [1], in assay [5], in [6], in assay [7] and in assay [8] was “inactive” throughout. Further, the result in assay [3] was inactive. For the same compound, the max response in assay [4] was -17.8%.
With `O=C(Nc1ccc2c(c1)Cc1ccccc1-2)C(F)(F)F`, the Potency entry in [1], in [2], in assay [9], in assay [5], in assay [6] and in assay [7] was “inactive” in each case. In assay [8], the Potency entry is “inactive”. Moreover, the call in assay [3] was inactive.
`Clc1cccc(C(c2ccc3nc[nH]c3c2)n2ccnc2)c1` (centres undefined): the Potency result in assay [1], in [2], in [9], in assay [5], in [6] and in assay [7] was “inactive” throughout. The Potency result in assay [8] is “inactive”. Also, in assay [3], the compound was classed as inactive. For the same compound, in [4], the max response is -17.1%.
In the case of `S=c1[nH][nH]c(=S)s1`, the Potency entry in [1], in assay [2], in assay [9], in [5], in [7] and in assay [8] was “inactive” throughout. The call in assay [3] was inactive.
With `O=C(O)c1c2ccccc2cc2ccccc12`, the Potency entry in [1], in assay [9], in assay [5], in assay [6], in assay [7] and in assay [8] was “inactive” in each case. Also, the Potency is 34.6 µM (active) in assay [2] and 38.8 µM (active) in assay [4]. Moreover, the call in assay [3] was inactive.
